Results filed as inconclusive are left out. Activity calls are given as the source filed them. The call rests on the fitted dose curve; in most records, active means well fitted inhibition curve with a large enough effect; inconclusive means small, poorly fitted or top-dose-only effect; inactive means flat fitted curve, though single readings scatter.

Chain of Lysine-specific demethylase 5B (Homo sapiens) (Q9UGL1 whole entry, looked up): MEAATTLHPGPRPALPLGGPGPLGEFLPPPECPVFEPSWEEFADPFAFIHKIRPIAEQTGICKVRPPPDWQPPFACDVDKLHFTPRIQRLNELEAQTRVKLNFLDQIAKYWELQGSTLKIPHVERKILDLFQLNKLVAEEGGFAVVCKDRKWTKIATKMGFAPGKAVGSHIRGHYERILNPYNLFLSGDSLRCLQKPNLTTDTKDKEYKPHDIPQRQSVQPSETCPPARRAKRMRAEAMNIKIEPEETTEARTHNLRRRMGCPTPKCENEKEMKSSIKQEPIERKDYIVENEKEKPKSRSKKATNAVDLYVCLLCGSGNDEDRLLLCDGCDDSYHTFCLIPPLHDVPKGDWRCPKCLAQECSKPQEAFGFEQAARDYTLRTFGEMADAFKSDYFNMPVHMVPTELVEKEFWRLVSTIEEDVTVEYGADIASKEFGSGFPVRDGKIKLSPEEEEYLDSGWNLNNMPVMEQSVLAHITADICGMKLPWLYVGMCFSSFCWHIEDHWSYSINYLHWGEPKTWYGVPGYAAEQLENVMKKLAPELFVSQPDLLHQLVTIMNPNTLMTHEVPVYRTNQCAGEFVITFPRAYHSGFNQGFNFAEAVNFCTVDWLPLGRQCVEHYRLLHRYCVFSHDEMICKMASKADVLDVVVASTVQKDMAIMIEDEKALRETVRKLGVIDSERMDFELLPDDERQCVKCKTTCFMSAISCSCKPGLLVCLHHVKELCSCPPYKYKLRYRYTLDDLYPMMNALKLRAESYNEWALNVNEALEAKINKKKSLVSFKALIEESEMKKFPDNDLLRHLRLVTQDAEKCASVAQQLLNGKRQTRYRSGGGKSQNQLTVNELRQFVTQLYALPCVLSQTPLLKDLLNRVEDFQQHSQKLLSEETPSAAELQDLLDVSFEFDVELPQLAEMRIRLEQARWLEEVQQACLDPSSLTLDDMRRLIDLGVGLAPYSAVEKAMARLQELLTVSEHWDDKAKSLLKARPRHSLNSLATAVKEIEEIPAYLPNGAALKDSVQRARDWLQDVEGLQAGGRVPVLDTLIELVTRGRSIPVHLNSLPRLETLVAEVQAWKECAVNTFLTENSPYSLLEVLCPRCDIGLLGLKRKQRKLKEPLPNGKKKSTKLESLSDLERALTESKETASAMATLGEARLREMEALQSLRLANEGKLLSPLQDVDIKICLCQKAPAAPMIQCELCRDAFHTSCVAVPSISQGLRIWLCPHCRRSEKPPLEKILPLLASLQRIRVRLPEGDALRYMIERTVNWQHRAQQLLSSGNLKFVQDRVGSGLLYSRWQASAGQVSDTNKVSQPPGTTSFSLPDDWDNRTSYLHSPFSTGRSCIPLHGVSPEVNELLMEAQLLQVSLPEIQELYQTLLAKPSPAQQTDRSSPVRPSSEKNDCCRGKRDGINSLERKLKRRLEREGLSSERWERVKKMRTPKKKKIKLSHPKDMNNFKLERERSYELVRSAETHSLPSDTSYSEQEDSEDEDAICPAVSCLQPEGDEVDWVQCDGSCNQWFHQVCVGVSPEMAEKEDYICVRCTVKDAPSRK

For the test, the target named is Lysine-specific demethylase 5B (Homo sapiens) (UniProt Q9UGL1). Kind of test: Optimization screen for KDM5B Histone Demethylases FDH coupled qHTS against the LOPAC library (AID 1347166). Further: 0% is about no effect. The conditions noted are these: KDM5B demethylation, FDH-coupled NADH fluorescence (FDH is formaldehyde dehydrogenase); at 57.5 µM (top of the series). Summed up:
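KDM5BDeltaAP (200nM final) preincubated 10 min with compound, then 12.5uM H3K4Me3, 25uM a-ketoglutarate, ascorbate, Fe(II), NAD+ and FDH added; 50mM HEPES pH 7.5, 0.01% Tween-20. NADH fluorescence (340/450 nm) change over 30 min, room temperature.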
Background: In qHTS, concentration-response curves come from the screen itself.
For `OC1(c2ccc(Cl)cc2)CCN(Cc2c[nH]c3ccccc23)CC1`, the activity, negative = inhibition was -0.728% (inactive).
Under `NC1CCN(O)C1=O` (stereo not given) stands -8.73% (inactive); under `COc1cc([C@@H]2c3cc4c(cc3[C@H](O)C3COC(=O)[C@@H]32)OCO4)cc(OC)c1OC` (stereo not given in full), -3% (inactive); under `CC(C)C[C@H](NC(=O)C1OC1C(=O)O)C(=O)NCCCCN=C(N)N` (stereo not given in full), 0.286% (inactive).
Under `N=C(N)SCCN` stands -12% (inactive).
Under `CCCCCCCCCCC/C=C\C(C)(C)/C=C\CCCC(=O)O` stands -18.4% (inactive); under `NC(N)=N[C@@H](CCC(=O)O)C(=O)O`, -1.71% (inactive); under `CCC(=O)N1CCN(C(=O)c2ccccc2)CC1`, 3.19% (inactive).
Consider `C=CC1(C)CC(=O)C2(O)C(C)(O1)C(OC(C)=O)C(O)C1C(C)(C)CCC(O)C12C` (stereo not given), for which the activity, negative = inhibition was -2.72% (inactive).
On to `c1ccc2c(c1)CCC[C@H]2Nc1nc2ccccc2[nH]1`, for which the activity, negative = inhibition was -7.62% (inactive).
For `CC1CCN=C(N)S1` (stereo not given), the activity, negative = inhibition was -2.36% (inactive).
Then `Nc1ncnc2c1nc(Sc1ccc(Cl)cc1)n2[C@H]1OC2COP(=O)(O)O[C@@H]2C1O` (stereo not given in full), with -0.0945% (inactive); and `O=C(O)/C=C/c1cnc[nH]1`, with -28.2% (inactive); and `C[C@H]1CC2C3CCC4=CC(=O)C=C[C@]4(C)[C@@]3(Cl)[C@@H](O)C[C@]2(C)[C@@]1(O)C(=O)CO` (stereo not given in full), with -1.11% (inactive).
Under `CC1C(=O)N(C)C(=O)c2nc[nH]c21` (stereo not given) stands -5.54% (inactive); under `NCCCCN=C(N)N`, -1.42% (inactive).
Under `CCCOC(=O)c1c(-c2ccccc2)nc(CC)c(C(=O)SCC)c1CCC` stands -14.4% (inactive).
Turning to `Clc1nccc2c1ccc1ccccc12`, the activity, negative = inhibition was 2.06% (inactive).
For the compound `O=c1[nH]c2cc(Cl)ccc2c(O)c1-c1ccc(Oc2ccccc2)cc1`, the activity, negative = inhibition is -28.1% (inactive).
Then `CN(C)S(=O)(=O)c1ccc2c(c1)/C(=C/c1cc3c([nH]1)CCCC3)C(=O)N2`, with -8.97% (inactive); and `C[N+](C)(C)CC=O`, with -0.629% (inactive); and `NC(Cc1cccc(-c2ccccc2CP(=O)(O)O)c1)C(=O)O` (stereo not given), with -9.93% (inactive).
Under `OC[C@H]1O[C@@H](n2cnc3cncnc32)[C@H](O)[C@@H]1O` stands -2.2% (inactive).
In the case of `C[C@@]1(C2CCCC2)Cc2cc(OCC(=O)O)c(Cl)c(Cl)c2C1=O`, the activity, negative = inhibition was -5.03% (inactive).
With `CCOC(=O)C12CC1/C(=N/O)c1ccccc1O2` (stereo not given), the activity, negative = inhibition is -9.53% (inactive).
Take `CC(C)C[C@H](NC(=O)[C@H](O)[C@H](N)Cc1ccccc1)C(=O)O`: the activity, negative = inhibition was -4.3% (inactive).
Under `CCCCS(=N)(=O)CC[C@H](N)C(=O)O` (stereo not given in full) stands -2.9% (inactive); under `N=C(N)c1ccc(OCCCCCOc2ccc(C(=N)N)cc2)cc1` (tested in a mixture with another compound), -13.6% (inactive).
Then `COc1cccc(OC)c1OCCNCC1CSc2ccccc2O1` (stereo not given), with -14.1% (inactive); and `CSc1nc(N)c2ncn([C@@H]3O[C@H](COP(=O)(O)OP(=O)(O)O)C(O)[C@H]3O)c2n1` (stereo not given in full), with -13.8% (inactive).
On to `CC[C@H](NC(=O)c1c(C)c(-c2ccccc2)nc2ccccc12)c1ccccc1`, for which the activity, negative = inhibition is -4.22% (inactive).
Under `Oc1ccc(/C=C/c2ccc(/C=C/c3ccc(O)cc3)c(Br)c2)cc1` stands 662% (inactive); under `CC[N+](CC)(CC)CC(=O)Nc1c(C)cccc1C`, -1.53% (inactive).
Under `Cn1cc(C(=O)OCC2CCN(CCNS(C)(=O)=O)CC2)c2ccccc21` stands -6.85% (inactive).
Then `O=C(O)c1ccccc1Nc1ccccc1`, with -9.73% (inactive).

The record behind these values is PubChem BioAssay (NCATS).
